Screening data as filed in PubChem.
ROS inducer: inducers of reactive oxygen species in cancer cells. U2OS ROS induction, H2DCF-DA fluorescence. ROS induction (% of piperlongumine), % at 10 µM. 46,000 compounds, 2% hits; in the data active means ROS induction above about 79%, passing the limit was not always enough; inconclusive means no clear call, values can overlap the other calls;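 further: 0% = DMSO vehicle median and 100% = reference compound median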
YB-1 expr inh: YB-1 expression inhibition. U2OS, qRT-PCR YB-1 vs CDIP delta delta Cp, 16 h; hits give high values; zero = DMSO, each unit about twofold. delta delta Cp (YB-1 minus CDIP) (test concentration not listed). 30,000 compounds, 0.37% hits. AID 434959;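 active means delta delta Cp rounded down to an integer at or above 3, about 3 SD of DMSO wells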;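 further: higher means less YB-1 transcript or more CDIP transcript relative to DMSO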
The depositor's hits bear a star; ? = inconclusive; nt = no result given. The list is not random: actives were taken first. Their share in the collection is about 2.1%.

SMILES | ROS inducer | YB-1 expr inh
CCOC1=NC(C(F)(F)F)(C(F)(F)F)N=C2Sc3ccccc3N12 | 67 | nt
COc1ccc(C2=NN(C(=O)CSCc3ccco3)C(c3cccc(OC)c3OC)C2)cc1 (centres undefined) | 69 | nt
C[C@@H]1CN([C@H](C)CO)C(=O)c2cc(NC(=O)CCCCCC(=O)Nc3ccccc3N)ccc2O[C@H]1CN(C)S(=O)(=O)c1ccc(Cl)cc1 | 4 | 0.45
CCC(C)c1ccc(OCC(=O)Nc2cccc(-c3nc4ncccc4o3)c2C)cc1 (centres undefined) | 29 | nt
C[C@@H]1CN([C@H](C)CO)C(=O)Cc2cc(NS(=O)(=O)c3cn(C)cn3)ccc2O[C@H]1CN(C)Cc1ccc(Oc2ccccc2)cc1 | 24 | -0.2
CCOC(=O)c1cnn(C(=O)Cc2cccc(OC)c2)c1N | -8 | 5.2*
COC(=O)Oc1ccc2c(=O)c(-c3ccccc3)coc2c1 | -8 | nt
O=C(NO)c1cccc(C(=O)N/N=C/c2cc(O)ccc2O)c1 | 107* | -1.1
COc1cc(C(=O)Nc2ccc(Oc3ncnc4sc(C)c(C)c34)cc2)cc(OC)c1OC | 104* | nt
O=C1O[C@@H](c2ccccc2)[C@@H](c2ccccc2)N2[C@@H](c3ccccc3OCCO)[C@]3(C(=O)Nc4ccc(C#CC5(O)CCCCCC5)cc43)[C@@H](C(=O)NC[C@H](O)c3ccccc3)[C@H]12 | 60 | -0.42
COc1ccc(C#Cc2ccc3c(c2)[C@]2(C(=O)N3)[C@H](c3ccccc3OCCO)N3[C@H](c4ccccc4)[C@H](c4ccccc4)OC(=O)[C@H]3[C@@H]2C(=O)N2CCN(c3ncccn3)CC2)cc1 | 19 | -0.013
C[C@@H]1CN([C@@H](C)CO)C(=O)c2cccc(NC(=O)CCCCCC(=O)Nc3ccccc3N)c2O[C@H]1CN(C)CC1CCCCC1 | 82* | -0.49
CC(C)Cc1ccc(C(C)C(=O)O)cc1 (centres undefined) | -11 | 0.3
C[C@@H]1CCCCO[C@H](CN(C)C(=O)Nc2ccc(F)cc2)[C@@H](C)CN([C@H](C)CO)C(=O)c2cc(NC(=O)c3ccncc3)ccc2O1 | -5 | -0.024
C[C@H]1CN([C@@H](C)CO)C(=O)c2cccc(NC(=O)CCCCCC(=O)Nc3ccccc3N)c2O[C@@H]1CN(C)Cc1ccc2c(c1)OCO2 | 108* | 0.02
C=C1CC[C@@H](O)[C@]2(C)C[C@H]3OC(=O)C(=C)[C@H]3CC12 (some centres undefined) | 60 | -0.48
c1ccc2c(CSc3nc4ccccc4s3)cccc2c1 | 9 | nt
C[C@@H]1CCCCO[C@H](CN(C)C(=O)Cc2ccccc2)[C@@H](C)CN([C@H](C)CO)C(=O)c2cc(NC(=O)CCC(F)(F)F)ccc2O1 | -3 | -0.22
C[C@H]1CN([C@@H](C)CO)C(=O)c2cc(NC(=O)CCN3CCOCC3)ccc2O[C@H]1CN(C)S(=O)(=O)c1ccccc1 | -6 | -0.1
N#Cc1ccc(CSc2nc(-c3cccs3)c3c(c2C(=O)O)CCCC3)cc1 | 23 | 0.35
COc1ccc(OC)c(NC(=O)CN(c2cccc(Br)c2)S(C)(=O)=O)c1 | 24 | nt
O=C(O)c1ccc(CSC2CCCCC2)cc1 | -13 | nt
COCCOC(=O)N1C(=O)[C@@]2(c3cc(C#CCC(C(=O)OC)C(=O)OC)ccc31)[C@H](C(=O)NC[C@H](O)c1ccccc1)[C@H]1C(=O)O[C@H](c3ccccc3)[C@H](c3ccccc3)N1[C@@H]2c1ccc(O)cc1 | 47 | 0.0019
C[C@@H]1CN([C@@H](C)CO)C(=O)c2cc(NC(=O)CCC(F)(F)F)ccc2O[C@@H]1CN(C)S(=O)(=O)c1ccc(F)cc1 | -11 | 0.41
Cc1ccc(S(=O)(=O)NC(C)(C)C(=O)Oc2cc(C)c3c(c2)oc(=O)c2ccccc23)cc1 | 37 | nt
SMILES | ROS inducer | YB-1 expr inh
Cc1nc2c(c(C)nn2C)c(C)c1CCC(=O)N1CCC(C)CC1 | -8 | nt
CCOC(=O)CSc1nc(Nc2ccccc2)c2cnc(N3CCOCC3)nc2n1 | 150* | 0.02
C[C@@H]1CN([C@H](C)CO)C(=O)c2cccc(NS(=O)(=O)c3ccc(F)cc3)c2O[C@H]1CN(C)C(=O)Nc1cccc2ccccc12 | -8 | 0.0059
COc1cc(O)c2c(=O)c(OC)c(-c3ccc(OC)c(OC)c3)oc2c1 | 59 | 0.18
CC12C=CC(=O)C=C1CCC1C2=CCC2(C)C1CC[C@@H]2C(=O)CN1CCN(c2cc(N3CCCC3)nc(N3CCCC3)n2)CC1 (some centres undefined) | 174* | -0.24
C[C@H](CO)N1C[C@H](C)[C@@H](CN(C)Cc2ccc(-c3ccccc3)cc2)Oc2c(NC(=O)CCCCCC(=O)Nc3ccccc3N)cccc2C1=O | 117* | -0.2
COCCOC(=O)N1C(=O)[C@@]2(c3cc(C#CC4=CCCCC4)ccc31)[C@H](C(=O)NC[C@H](O)c1ccccc1)[C@H]1C(=O)O[C@H](c3ccccc3)[C@H](c3ccccc3)N1[C@@H]2c1ccccc1OCCO | 65 | -0.58
COc1ccc(CN(C)C[C@@H]2Oc3c(NC(=O)Nc4ccccc4)cccc3C(=O)N([C@@H](C)CO)C[C@H]2C)cc1 | 15 | 0.33
Cc1ccc(S(=O)(=O)N(C)C[C@H]2Oc3ccc(NC(=O)NC4CCCCC4)cc3CC(=O)N([C@H](C)CO)C[C@H]2C)cc1 | -6 | -0.023
C[C@@H]1CCCCO[C@@H](CN(C)C(=O)CCCN(C)C)[C@@H](C)CN([C@H](C)CO)C(=O)c2cc(NC(=O)c3ccccc3)ccc2O1 | 13 | 9.6*
Cc1cc(Sc2nnc(/N=C/N(C)C)s2)c2ccccc2n1 | 192* | nt
COc1ccc(CN(C)C[C@@H]2Oc3ccc(NC(=O)NC4CCCCC4)cc3CC(=O)N([C@H](C)CO)C[C@H]2C)cc1 | 0 | 6.7*
C[C@@H]1CN([C@@H](C)CO)C(=O)c2cc(NC(=O)Cc3ccccc3)ccc2O[C@H]1CN(C)C(=O)Nc1ccc(C(F)(F)F)cc1 | 9 | -0.31
COC(=O)C1=CN(C(CC(C)C)C(=O)OC)C=C(C(=O)OC)C1c1ccc(Br)cc1 (centres undefined) | 95* | -0.57
COc1ccc(NC(=O)COc2ccc(C(C)(C)C)cc2Br)c([N+](=O)[O-])c1 | -6 | nt
C[C@@H]1CN([C@H](C)CO)C(=O)Cc2cc(NC(=O)Nc3ccc(F)cc3)ccc2O[C@H]1CN(C)Cc1ccccc1 | -5 | -0.21
Cc1ccc(S(=O)(=O)Nc2ccc3c(c2)C(=O)N([C@@H](C)CO)C[C@@H](C)[C@H](CN(C)Cc2ccc(Cl)c(Cl)c2)O3)cc1 | 31 | 0.38
C[C@H](CO)N1C[C@H](C)[C@@H](CN(C)Cc2ccc(Oc3ccccc3)cc2)Oc2c(NS(=O)(=O)c3ccc(Cl)cc3)cccc2C1=O | 112* | -0.22
COc1ccc(C2C(C(=O)O)c3ccccc3C(=O)N2Cc2ccc(Cl)cc2)cc1 (centres undefined) | -3 | 0.26
CCOC(=O)c1c2c(n3ccccc13)C(=O)c1ccccc1C2=O | 210* | nt
Cc1ccc(S(=O)(=O)Nc2ccc3c(c2)CC(=O)N([C@H](C)CO)C[C@H](C)[C@H](CN(C)S(=O)(=O)c2cccs2)O3)cc1 | 96* | 0.72
O=C(CSc1nc2ccccc2o1)OCC(=O)N1c2ccccc2Sc2ccccc21 | -9 | nt
CCOC(=O)c1cnc2ccc(OCC)cc2c1NCCCN1CCOCC1 | 52 | nt
C[C@@H]1CN([C@H](C)CO)C(=O)c2cccc(NC(=O)Nc3ccccc3)c2O[C@@H]1CN(C)Cc1ccc(Cl)c(Cl)c1 | 15 | -0.17
